NS1 inh – inhibitors of influenza NS1 protein function; Potency, µM (titrated, usually from 46.1 µM), without a hit: top-dose activity, positive = more growth; 0.4% of 270,000 active; AID 2326; calls by dose curve; further: potency means the concentration at half of the fitted maximal effect; actives are rising curves; nearly all actives have a fitted effect of over 50% in size
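A cell-based growth assay was used: compounds that relieve NS1-induced slow growth of budding yeast raise OD600. Assay medium was yeast nitrogen base with ammonium sulphate and -URA supplement, pH 6.0, with 2% galactose.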
Pf growth 48h – P. falciparum growth inhibition at 48 hours (one generation); 5.9% of 310,000 active; P. falciparum luciferase growth in erythrocytes, 48 h; Potency, µM (top dose mostly 28.7 µM), for inactives: at the highest dose activity change, negative = inhibition, hits mostly inhibitors; AID 504832; further: potency means the concentration at half of the fitted maximal effect; on the % scale 0 is the no-effect control and ±100 the full control effect
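Cell-based growth assay: transgenic P. falciparum expressing firefly luciferase, cultured in red cells within RPMI 1640 containing 0.5% w/v Albumax, 24 mM bicarbonate and gentamycin. A drop in luciferase activity indicates inhibition.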
SARS PLP yeast – SARS-CoV PLP inhibition in yeast. Potency, µM (series often up to 32.9 µM), for the others: at the highest dose activity, positive = growth rescue, hits mostly activators. AID 485353. 0.19% of 330,000 active. S. cerevisiae expressing SARS-CoV PLpro, growth rescue; calls by dose curve; further: potency means the concentration at half of the fitted maximal effect; 0% is about no effect; nearly all actives have a fitted effect of over 55% in size
CHX counter – counter-screen hit for Shiga toxin inhibitors, cycloheximide; 12% of 300,000 active; max response, %; cell reporter, cycloheximide protein synthesis inhibition counterscreen; in the data active means max response mostly above about 13%, no sharp cut-off; inactive means mostly below about 14%; further: read at 38.3 µM for the half of the compounds with a filed dose; 0% is about no effect
Pf growth 96h – P. falciparum growth inhibition at 96 hours; P. falciparum luciferase reporter growth, 96 h; Potency, µM (highest dose often 28.7 µM), for inactives: at the top dose activity change, negative = inhibition, most hits filed as inhibitors; AID 504834; 6.9% of 320,000 active; further: potency means the concentration at half of the fitted maximal effect; on the % scale 0 is the no-effect control and ±100 the full control effect
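Two-generation exposure (96 h) targets delayed-death phenotype. Reporter parasites carrying integrated firefly luciferase, in red cells at 2% hematocrit and 0.05% parasitemia final, kept at 37 C, 5% CO2; luminescence loss indicates inhibition.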
Shiga inhibitor – blocks Shiga toxin action in Vero cells | Vero cells, Shiga toxin protein synthesis inhibition reporter | 9.2% of 290,000 active | inhibition, % at 38.7 µM; in the data active means inhibition mostly above about 28%, no sharp cut-off; inactive means mostly below about 43%; further: 0% is about no effect
Active calls of the source: *; ? = inconclusive; . = no result shown. The list is not random: actives were taken first. Their share in the collection is about 21%. Unless noted, the call rests on the fitted dose curve; in most records, active means well fitted inhibition curve with a large enough effect; inconclusive means small, poorly fitted or top-dose-only effect, or another doubt; inactive means no such curve, though single readings can be large or run the other way.

SMILES | NS1 inh | Pf growth 48h | SARS PLP yeast | CHX counter | Pf growth 96h | Shiga inhibitor
Cc1ccccc1/C=N\NC(=O)c1ccccc1-n1cccc1 | . | 28% | -1% | 10 | ? | 29
O=C(Nc1ccc(F)c(F)c1)c1oc2ccccc2c1NC(=O)C1CCCO1 (stereo not drawn) | . | 15% | 1% | 13 | ? | 13
COc1ccc(C(=O)n2c(SC)nc3cc4c(cc32)OCCO4)cc1 | -108% | 43% | -4% | 49* | -2% | 52*
O=C(Nc1ccccc1C(=O)NCc1ccccc1)c1ccco1 | -37% | -23% | -7% | -2 | 13µM* | 13
O=C(Nc1c(-c2ccccc2)nc2ccccn12)c1ccco1 | -8% | 39% | 1% | 12* | 72% | 5
CCC(C)NC(=O)c1cccc(OCc2c(C)noc2C)c1 (stereo not drawn) | -9% | 2% | 1% | 1 | 5% | 1
COc1cccc(Nc2nnc(SCC(=O)N3CCOCC3)s2)c1 | -7% | ? | -2% | 16* | 64% | 73
COc1ccccc1N1CCN(C(=O)c2ccc(CS(=O)(=O)c3ccccc3OC)o2)CC1 | -10% | ? | 5% | 15* | 9.3µM* | 10
Cc1ccccc1-c1nnc(Cc2ccccc2)o1 | -14% | 124% | -1% | 41* | -20% | 138*
O=C(c1sccc1-c1ccccc1)N1CCN(S(=O)(=O)c2ccccc2F)CC1 | . | 6% | 0% | . | -1% | .
O=C(CCN1C(=O)C2CCCCC2C1=O)Nc1nc2c(F)cc(F)cc2s1 (stereo not drawn) | . | 249% | -4% | . | 269% | .
COc1cc(C(=O)Oc2ccc3ccc(O)cc3c2)cc(OC)c1OC | 20% | 5% | -2% | 21* | 18% | 30
CCOC(=O)c1sc(=NC(=O)/C=C/c2ccccc2)n(C)c1C | . | 65% | 3% | 38* | 92% | 68*
Cc1cc(C(=O)CSc2nnc(-c3ccncc3)n2-c2ccccc2)c(C)n1C | 13% | 15µM* | -3% | -1 | 17µM* | -14
O=C1c2ccc3c4c(ccc(c24)C(=O)N1c1ccc(O)cc1)C(=O)N(c1ccc(O)cc1)C3=O | 2% | -15% | 0% | -2 | 4.7µM* | -9
CCCC(=O)Nc1nc(C)c(-c2csc(Nc3ccccc3C)n2)s1 | 2% | 12µM* | -7% | 8 | ? | -14
NC(N)=Nc1nc2ccc([N+](=O)[O-])cc2[nH]1 | -3% | 8.3µM* | 0% | 9.4* | 4.1µM* | 24
Cc1cccnc1NC(=O)CCNC(=O)c1ccc(Cl)cc1 | 1% | 9% | 21% | -3 | 58% | -17
Cc1cc(C)n(CCNc2nc3nonc3nc2N2CCCCC2)n1 | -1% | 0% | 0% | -2 | 33% | -8
O=C(NC(=S)NCC1CCCO1)c1ccco1 (stereo not drawn) | 8% | -9% | 3% | 16 | 7% | 16
COc1ccc(CCC(=O)N2c3ccccc3CC2C)cc1 (stereo not drawn) | -25% | 13% | -9% | 35* | 0% | 88*
CSc1nnc(C2CCN(CC(=O)Nc3ccccc3N3CCOCC3)CC2)n1C | 0% | -26% | 0% | -7 | ? | -4
COc1ccc(C(=O)N/C(=C\c2cn(C)c3ccccc23)C(=O)NCCN2CCOCC2)cc1OC | -8% | 11% | 8% | -3 | 28% | -1
Cc1csc(NC(=O)CSC2=NCCS2)n1 | 9% | 10% | 5% | 37* | ? | 19
COc1ccc(CC(=O)NCCC(C)C)cc1S(=O)(=O)N1CCOCC1 | -2% | -5% | 0% | -2 | 7% | -8
SMILES | NS1 inh | Pf growth 48h | SARS PLP yeast | CHX counter | Pf growth 96h | Shiga inhibitor
NC(=O)c1sc2nc3c(c(-c4ccco4)c2c1N)CCC3 | -32% | -3% | -11% | -2 | 13% | -9
CC(C)(C)SCCNS(=O)(=O)c1ccc(C#N)cc1 | 1% | 6% | 1% | 2 | -6% | 8
CCc1ccc(CN2CCC(n3nccc3NC(=O)Cc3ccccc3)CC2)o1 | 0% | -13% | -4% | -1 | 9% | -13
Fc1ccc(C(OCCN2CCN(CCCc3ccccc3)CC2)c2ccc(F)cc2)cc1 | -48% | 12µM* | . | . | -101% | .
COC(=O)[C@@H]1CCCN1C(=O)CCc1nnc(CCc2c[nH]c3ccccc23)o1 | -33% | ? | -4% | 47* | 6% | 48*
O=C(O)CC/C(=C\c1ccc2c(c1)OCO2)c1nc2ccccc2s1 | -70% | 8% | -4% | 34* | 38% | 31
CN(C)/N=C/c1ccc(P(c2ccc(/C=N/N(C)C)o2)c2ccc(/C=N/N(C)C)o2)o1 | . | -16% | 0% | 1 | -24% | 4
CCCCn1c(SCC(=O)N2CCOCC2)nnc1-c1cccs1 | -7% | 7% | ? | 4 | 65% | 18
N#Cc1cccnc1N1CCN(C(=O)c2cccs2)CC1 | 1% | 15% | -1% | 8 | 2% | -10
O=C(COC(=O)CCc1ccccc1)NCc1ccc2c(c1)OCO2 | . | . | -12% | . | . | .
CCC(C)NC(=O)c1cc(S(=O)(=O)N2CCCCC2)c[nH]1 (stereo not drawn) | 8% | -12% | 3% | -1 | ? | -5
CN1CCN(c2ccc([N+](=O)[O-])cc2C(=O)N2CCCCC2)CC1 | 21% | 0% | -1% | -3 | 12µM* | -1
CC(=O)Nc1ccc2c(c1)N(C(C)=O)c1ccccc1CC2 | 6% | ? | 0% | -1 | ? | -11
O=C(CCNC(=O)c1ccc(Br)cc1)NNC(=O)c1ccccc1 | . | . | 17% | . | . | .
O=C(CN1C(=O)S/C(=C\c2ccccc2F)C1=O)NC1C=CS(=O)(=O)C1 (stereo not drawn) | -4% | ? | -1% | -3 | ? | -4
COc1cc(/C=N/N=C2/C(=O)Nc3ccccc32)cc(OC)c1O | -21% | 0% | -9% | 1 | 24% | -2
CCCOc1ccc(NC(=O)CC2C(=O)N(CC)C(=S)N2CCNC(C)=O)cc1 (stereo not drawn) | -14% | -5% | -1% | -4 | 6% | -15
Cc1nc(CC(C)C)cc(C(=O)N2CCCC(CNS(=O)(=O)c3cccs3)C2)n1 (stereo not drawn) | 2% | 18% | 0% | 4 | 8.3µM* | 7
CC(C)CC(NC(=O)C(NC(=O)C1CCC(=O)N1C(=O)OCc1ccccc1)C(C)C)C(=O)N1CCCC1C(N)=O (stereo not drawn) | -2% | 16% | 3% | -4 | ? | -5
CCOC(=O)c1ccc(N=Nc2c(C)c(C#N)c(O)[nH]c2=O)cc1 | 3% | ? | 2% | 46* | 18% | 83*
CC(C)OC(=O)CSc1nnc(-c2cnccn2)n1Cc1ccco1 | -9% | -9% | . | 10 | . | 40

Compound activity (PubChem BioAssay)
